# Laboratory results as given in paper PMC4336329 (PLoS ONE, 2015).
# The whole screen tested about 310,000 compounds, of which about 2,200 (0.71%) showed an effect of 50% or more. Effects have a minus sign here. For the sample, strong results were picked, then their nearest neighbours and some compounds at random.
# Target: human ether-à-go-go-related gene (hERG) potassium channel (human, UniProt Q12809)
# Experiment: primary screen, population patch clamp on CHO cells stably expressing hERG; higher = less effect of the substance
# Sequence of human ether-à-go-go-related gene (hERG) potassium channel (Q12809 whole entry, looked up): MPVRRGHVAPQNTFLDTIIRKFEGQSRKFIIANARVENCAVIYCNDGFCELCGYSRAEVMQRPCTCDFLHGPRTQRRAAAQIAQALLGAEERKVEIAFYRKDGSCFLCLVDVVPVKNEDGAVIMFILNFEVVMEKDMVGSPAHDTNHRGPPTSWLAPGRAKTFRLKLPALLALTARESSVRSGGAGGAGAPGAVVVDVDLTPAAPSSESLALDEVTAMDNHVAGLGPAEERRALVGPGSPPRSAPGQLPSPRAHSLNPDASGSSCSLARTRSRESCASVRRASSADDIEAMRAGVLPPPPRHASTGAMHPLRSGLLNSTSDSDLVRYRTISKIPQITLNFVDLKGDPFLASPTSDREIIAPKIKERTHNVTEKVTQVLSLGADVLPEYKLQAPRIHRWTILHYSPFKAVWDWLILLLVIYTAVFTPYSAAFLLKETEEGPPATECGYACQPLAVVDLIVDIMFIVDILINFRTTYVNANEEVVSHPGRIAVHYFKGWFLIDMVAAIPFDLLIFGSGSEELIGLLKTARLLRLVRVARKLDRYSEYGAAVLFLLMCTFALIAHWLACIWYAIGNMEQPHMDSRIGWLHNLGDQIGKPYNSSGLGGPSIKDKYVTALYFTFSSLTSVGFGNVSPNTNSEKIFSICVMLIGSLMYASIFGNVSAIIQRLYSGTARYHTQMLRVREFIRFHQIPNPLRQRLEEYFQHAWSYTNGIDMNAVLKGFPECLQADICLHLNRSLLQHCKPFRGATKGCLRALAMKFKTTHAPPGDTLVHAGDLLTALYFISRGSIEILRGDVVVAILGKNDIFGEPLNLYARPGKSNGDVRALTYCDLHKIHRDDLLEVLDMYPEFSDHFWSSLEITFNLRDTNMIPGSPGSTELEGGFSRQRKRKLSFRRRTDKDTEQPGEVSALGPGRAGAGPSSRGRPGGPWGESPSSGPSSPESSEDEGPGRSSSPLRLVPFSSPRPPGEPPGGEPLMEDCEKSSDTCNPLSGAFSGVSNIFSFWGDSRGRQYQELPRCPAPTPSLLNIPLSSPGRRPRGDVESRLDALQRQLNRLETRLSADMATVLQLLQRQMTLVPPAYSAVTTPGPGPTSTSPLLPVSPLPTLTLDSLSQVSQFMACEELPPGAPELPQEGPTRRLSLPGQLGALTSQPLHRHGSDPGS
row,Compound,"hERG current change (%, negative = inhibition) at 1uM"
1,COc1ccc([C@@H]2[C@@H](C(=O)C(C)(C)C)N3N=Cc4ccccc4[C@@H]3C23C(=O)OC(C)(C)OC3=O)cc1OC,-5.04%
2,Cc1ccccc1N/N=C1\CCCNC1=O,6.51%
3,CCN1/C(=C/c2ccc3ccccc3[n+]2CCCS(=O)(=O)[O-])C=Cc2cc(C)ccc21,13%
4,CCOc1ccc(CN2CCC(n3nccc3NC(=O)CCCc3ccccc3)CC2)cc1,-88.8%
5,CCOc1ccc(CCNC(=O)COC(=O)/C=C/c2ccco2)cc1OCC,15.9%
6,Cl.O=C(c1ccco1)N1CCN(CCCCOc2ccc(F)cc2)CC1,-74.8%
7,CCOc1ccccc1N(CC(=O)Nc1ccccc1C(=O)NCc1ccco1)S(C)(=O)=O,2.08%
8,CCN(CC1CCCO1)C(=O)c1cc(COc2ccc(F)cc2F)on1 (stereo not drawn),2.73%
9,CC(=O)N1CCN(C(=O)COc2ccc(Br)cc2)CC1,3.21%
10,COc1ccc(-n2c(=O)c3c4c(sc3n3c(=S)[nH]nc23)CCC4)cc1,9.01%
11,CC1CN(C(=O)CCC(=O)NCc2ccccc2)c2cc(Cl)ccc2O1 (stereo not drawn),0.521%
12,O=C(CCOc1ccccc1)Nc1ccnn1C1CCN(Cc2ccc(O)cc2)CC1,-3.76%
13,Oc1c(Br)cc(Br)cc1C=Nc1ccc2c(c1)OCCO2,12.2%
14,Cc1ccc2nc(NC(=O)C3CCCN(S(=O)(=O)c4cccnc4)C3)sc2c1 (stereo not drawn),7.66%
15,CCCNC(=O)C1(CC2CC(c3ccccc3)=NO2)CCN(C(=O)CCCCCBr)CC1 (stereo not drawn),-5.35%
16,COc1ccccc1-c1nnc(NC(=O)c2ccc(S(=O)(=O)N(C)Cc3ccccc3)cc2)o1,4.43%
17,COc1ccc(CN2CCCN(S(=O)(=O)c3ccc(Br)cc3)CC2)cc1,-75.6%
18,Nc1nc(Cn2nnc(-c3ccccc3F)n2)nc(N2CCOCC2)n1,-53.8%
19,CCN(CC)CCNC(C(=O)Nc1cc(C(F)(F)F)ccc1Cl)c1ccccc1 (stereo not drawn),-85.3%
20,CSC(=NC#N)N1CCN(c2ccc(Cl)cc2)CC1,-6.45%
21,O=Cc1ccc(-c2ccc(C(=O)O)cc2)o1,-2.38%
22,COc1cccc(CN(C)CC(O)COC(c2ccccc2)c2ccccc2C)c1 (stereo not drawn),-8.56%
23,Cc1[nH]c2ccccc2c1C(=O)CSc1nc2cc(S(=O)(=O)N3CCCCC3)ccc2o1,9.62%
24,OCCC1CN(C/C(Cl)=C/c2ccccc2)CCN1C1CCCC1 (stereo not drawn),-43.4%
25,CN1CCN(c2ccccc2NC(=O)Cc2ccc(Cl)cc2)CC1,-59.4%
26,COc1cccc(C2c3[nH]c4ccccc4c3C[C@H]3C(=O)N(C)CC(=O)N23)c1 (stereo partly drawn),-1.14%
27,Cc1cc(C)c(CN2CCN(Cc3ccc(C)o3)C(CCO)C2)c(-n2cccn2)c1 (stereo not drawn),-70.9%

row,Compound,"hERG current change (%, negative = inhibition) at 1uM"
1,CCN(CC(=O)Nc1ccc(NC(C)=O)cc1)C(=O)COc1ccc(C(=O)c2ccccc2)cc1,10.3%
2,O=C(NC(=S)Nc1cccc2c(O)cccc12)c1cccc(Br)c1,8.92%
3,Cc1ccc(NC(=O)C(C)Sc2nnc(-c3cccnc3)o2)cc1 (stereo not drawn),14%
4,Cc1ccc2c(CN3CCN(Cc4ccccc4)CC3)cc(=O)oc2c1,-84%
5,N=c1c(C(=O)NC2CCCCC2)cc2c(=O)n3ccccc3nc2n1Cc1ccc(F)cc1,-29.5%
6,Cc1ccc(-c2sc(C)nc2CC(=O)O)cc1,7.75%
7,CCOc1ccc(OCCC(=O)Nc2ccc3c(c2)OCO3)cc1,11.1%
8,O=C(Nc1ccnn1C1CCN(C2CCCCC2)CC1)c1ccccc1,12.1%
9,CCOC(=O)C1(Cc2cccc(OC)c2)CCN(Cc2cc(OC)ccc2OC)CC1,-7.48%
10,C/C(=N\NC(=O)CN1CCN(S(=O)(=O)c2ccc(C)cc2)CC1)c1ccncc1,-77.6%
11,COCCCn1c(C(=O)NCCN2CCOCC2)cc2c(=O)n3cccc(C)c3nc21,6.14%
12,O=C(CCS(=O)(=O)Cc1ccccc1F)NCCc1ccc(Cl)cc1,5.86%
13,NC(=O)CCCn1c(C(=O)c2cc(Cl)c(N)c(Cl)c2)c2ccc(C(F)(F)F)cc2[n+]1[O-],5.14%
14,Cc1cc(C)c2cc(CN(Cc3ccc4c(c3)OCO4)Cc3nnnn3Cc3ccco3)c(=O)[nH]c2c1,10.8%
15,O=C(CN(Cc1ccccc1)S(=O)(=O)c1ccc(Br)cc1)NCC1CCCO1 (stereo not drawn),-80.5%
16,O=C(CN1CCN(CC(=O)Nc2ccc(-c3ccccc3)cc2)CC1)Nc1ccc(F)cc1,-13.7%
17,O=C(CC1Sc2ccccc2NC1=O)NNC(=O)Nc1ccc(Cl)cc1 (stereo not drawn),9.26%
18,Cc1cccc(Nc2nc(N)nc(CN3CCN(C)CC3)n2)c1,-5.33%
19,Cc1ccc2c(c1)N(CC(=O)Nc1ccccc1F)C(=O)CO2,17.1%
20,CC12CCC(=O)N1C(C(=O)Nc1cccc(S(=O)(=O)N3CCCCCC3)c1)CS2 (stereo not drawn),-29.7%
21,Cl.Nc1nc(-c2ccc3c(c2)OCCO3)cs1,14.3%
22,C=C(C)CNC(=O)c1ccc(OC2CCN(S(=O)(=O)N(C)C)CC2)cc1,13.2%
23,Cc1cc(C)cc(NC(=S)NC2CC3CCCC(C2)N3C2CCCC2)c1 (stereo not drawn),-52.3%
24,O=C(CN(Cc1ccccc1)S(=O)(=O)c1ccc(F)cc1)NCc1ccncc1,-9.19%
25,Cc1cc(NC(=O)CSc2nc3c(c(=O)n2-c2ccc(Br)cc2)SCC3)no1,6.41%
26,COc1ccc(O)c(CN2CCC(n3nccc3NC(=O)c3ccccc3Cl)CC2)c1,-15.4%
27,COc1ccc(CN2CCNC(=O)C2CC(=O)N(C)Cc2nccs2)c(OC)c1 (stereo not drawn),13.1%
